From ChEMBL document CHEMBL3988442, “University of Dundee, Small-Polar-MMV Screening Library” (2021)
Hit rate of the full screen: of about 48,000 compounds, about 13,000 (27%) showed an effect of 50% or more. Some of the results follow.

The molecules below were run on Wolbachia pipientis (assay: Anti-Wolbachia Cell-Based Screen). Details: 5 µM.
Assay type: functional
Parameters: scale not given: in the data most compounds retested in dose-response had high values

Compound | Percent Effect [%]
CCCSCC(=O)NS(=O)(=O)c1ccc2c(c1)OCCO2 | -7.969
CC(C)n1cc(CN2CCCN(C(=O)C(C)n3cccn3)CC2)cn1 (stereo not drawn) | 97.33
Cc1oc(-c2nc(C#N)c(N(C)C)o2)cc1S(=O)(=O)N1CCCC1 | 17.91
CC(O)CN1CCC(CN(C)Cc2cc(F)cc3cccnc23)CC1 (stereo not drawn) | -9.016
Cc1nc(CN2C(=O)C[C@@H]3[C@@H]2CCN3S(=O)(=O)C2CC2)cs1 | 97.85
COc1ccc(-c2n[nH]c(C)c2CC(=O)NCC2CCCO2)cc1 (stereo not drawn) | 140.4
COc1ncc(CN2CCC3(CCCN(CC4CCCCC4)C3)C2)cn1 (stereo not drawn) | 96.23
O=C(Nc1cccc(OC(F)F)c1)C1CN(S(=O)(=O)C2CC2)C1 | 10.08
Cl.O=C(CCC1CCCC1)NCCn1nc(C2CCNC2)c2nccnc21 (stereo not drawn) | -7.206
N#Cc1ccccc1N1CCCN(CC(=O)Nc2ccc(Cl)cn2)CC1 | -6.971
Cn1cc(-c2nc3c(cc2C(=O)O)CCN(C(=O)C2CC2)CC3)cn1.O=C(O)C(F)(F)F | -6.455
CN(C)CC1(O)CCN(C(=O)c2cnc(-c3cccnc3)nc2)C1 (stereo not drawn) | -2.107
O=C(c1nnn(-c2ccccc2F)c1-c1ccccn1)N1CCSCC1 | 6.252
Cn1cnnc1CNC(=O)c1ccc(Br)cc1O | -16.68
CC(C)c1ccc(-n2cc(O)c(C(=O)N3CCC(C(N)=O)CC3)n2)cc1 | -5.795
O=C(O)C(F)(F)F.O=C(O)C(F)(F)F.O=C1CCC2(CCN(Cc3ccc(F)cc3)CC2)N1CCN1CCCC1 | 100.3
Cc1cc(C)c2ncn(CCC(C)O)c(=O)c2c1 (stereo not drawn) | -16.19
CC(C)C(C(=O)N(C)C)c1cccc(Cl)c1 (stereo not drawn) | -9.046
Fc1cc(CNCc2ccc3c(c2)CCO3)ccc1N1CCOCC1 | 14.1
Cn1c(NCC(O)c2ccc(F)cc2F)c(C#N)c(=O)n(C)c1=O (stereo not drawn) | -7.398
CCCNC(=O)Cn1nc(C(C)C)c2cnn(C(C)(C)C)c2c1=O | 13.78
COc1cccc(CN2CCN(Cc3ccc4nonc4c3)CC2=O)c1 | -14.94
COCc1noc(-c2nn(-c3ccc(F)cc3)c3c2CCC3)n1 | -5.396
